# Source: PubChem BioAssay
# Pol kappa inh-1: blocks human DNA polymerase kappa activity; Q9UBT6; purified Pol kappa, fluorescent DNA synthesis assay, 10 min; Potency, µM (top dose mostly 107 µM), hits mostly inhibitors; hit rate 0.53% among 400,000; AID 588579
#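 Activity was followed as the change in fluorescence between reads at 0 and 10 min after starting the reaction with 50 nM substrate. Beforehand, 10 nM polymerase had been preincubated with compound for 15 min at room temperature.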
# Pol iota inh: inhibitors of human DNA polymerase iota; Pol iota fluorescent replication assay, 10 min; Potency, µM (titrated, usually from 115 µM), hits mostly inhibitors; Q9UNA4; hit rate 1% among 390,000
#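 Fluorescent replication assay read twice, at 0 min and 10 min after adding 50 nM (final) substrate. Enzyme (10 nM) and compounds were first incubated 15 min at room temperature; enzyme-free buffer wells were negative controls.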
# Pol beta inh: inhibitors of human DNA polymerase beta; Pol beta primer extension/strand displacement, fluorescence kinetic; Potency, µM (top dose mostly 114 µM), usual class: inhibitors; hit rate 1.3% among 340,000; AID 485314
#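 Pol beta (10 nM) was preincubated with compound for 15 min at room temperature. The reaction was then started with 50 nM substrate and read immediately and after a further 10 min at room temperature.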
# Pol eta inh-1: inhibitors of human DNA polymerase eta; AID 588591; hit rate 1.2% among 390,000; recombinant Pol eta, fluorescent DNA replication assay; Potency, µM (titrated, usually from 114 µM), hits mostly inhibitors; Q9Y253
#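 Fluorescent replication assay: 50 nM final substrate added after a 15 min room-temperature compound preincubation with 10 nM enzyme. Signal taken at 0 min and again at 10 min.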
# FEN1 inhibitor: inhibitors of human flap endonuclease 1; P39748; Recombinant FEN1 flap cleavage, fluorescence, 15 min; Potency, µM (highest dose often 114 µM), actives largely listed as inhibitors; hit rate 0.35% among 390,000; AID 588795; further: nearly all actives have a fitted effect of over 65% in size
#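 Quantitative HTS format: each compound was titrated, incubated with 10 nM nuclease for 15 min at room temperature, then challenged with flap substrate at 50 nM final. Signal change over 15 min gave concentration–effect curves.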
# WRN helicase inh: inhibitors of human WRN helicase; Q14191; WRN helicase unwinding, fluorescent forked duplex, kinetic; Potency, µM (doses to about 114 µM), actives largely listed as inhibitors; hit rate 0.46% among 360,000; further: nearly all actives have a fitted effect of over 55% in size
# Target sequence (Q14191 whole entry, looked up): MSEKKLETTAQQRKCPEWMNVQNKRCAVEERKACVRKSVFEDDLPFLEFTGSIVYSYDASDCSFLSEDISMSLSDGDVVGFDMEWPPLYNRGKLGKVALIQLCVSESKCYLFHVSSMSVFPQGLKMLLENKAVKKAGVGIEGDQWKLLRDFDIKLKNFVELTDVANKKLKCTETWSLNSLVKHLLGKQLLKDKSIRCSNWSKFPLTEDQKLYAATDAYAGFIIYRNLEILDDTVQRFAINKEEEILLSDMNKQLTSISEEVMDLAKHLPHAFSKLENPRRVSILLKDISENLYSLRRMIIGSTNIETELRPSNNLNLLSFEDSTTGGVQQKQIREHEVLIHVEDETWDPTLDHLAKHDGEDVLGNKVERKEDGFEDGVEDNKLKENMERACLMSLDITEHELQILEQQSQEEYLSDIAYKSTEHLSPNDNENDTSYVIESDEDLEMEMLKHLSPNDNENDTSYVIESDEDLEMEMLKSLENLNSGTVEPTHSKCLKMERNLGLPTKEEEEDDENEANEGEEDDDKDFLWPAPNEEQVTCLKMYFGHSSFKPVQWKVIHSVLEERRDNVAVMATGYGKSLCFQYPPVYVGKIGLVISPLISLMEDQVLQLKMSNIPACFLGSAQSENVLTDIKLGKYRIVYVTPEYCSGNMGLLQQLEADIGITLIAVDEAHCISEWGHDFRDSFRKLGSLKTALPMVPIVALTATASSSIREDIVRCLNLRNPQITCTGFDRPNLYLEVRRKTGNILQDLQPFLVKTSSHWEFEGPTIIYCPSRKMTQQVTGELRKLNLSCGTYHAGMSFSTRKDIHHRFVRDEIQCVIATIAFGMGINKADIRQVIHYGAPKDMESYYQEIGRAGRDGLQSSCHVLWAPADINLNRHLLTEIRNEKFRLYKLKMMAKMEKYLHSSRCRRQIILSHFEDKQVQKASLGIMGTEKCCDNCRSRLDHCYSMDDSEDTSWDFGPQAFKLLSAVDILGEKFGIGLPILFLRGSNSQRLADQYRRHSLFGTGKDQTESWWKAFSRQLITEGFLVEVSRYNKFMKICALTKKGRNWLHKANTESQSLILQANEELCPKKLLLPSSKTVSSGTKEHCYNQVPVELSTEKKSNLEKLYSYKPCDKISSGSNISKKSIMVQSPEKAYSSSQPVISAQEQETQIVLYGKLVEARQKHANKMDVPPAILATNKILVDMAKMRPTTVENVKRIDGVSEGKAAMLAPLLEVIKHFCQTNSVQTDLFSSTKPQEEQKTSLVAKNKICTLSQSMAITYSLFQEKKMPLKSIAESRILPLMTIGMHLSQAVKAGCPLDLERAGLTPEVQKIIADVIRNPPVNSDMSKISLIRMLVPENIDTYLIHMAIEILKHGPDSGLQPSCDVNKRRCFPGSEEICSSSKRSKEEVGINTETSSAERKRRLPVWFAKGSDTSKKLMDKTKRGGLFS
#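 Kinetic fluorescence helicase assay: unwinding of a quenched forked DNA duplex (100 nM final) with 2 mM ATP final raises red fluorescence (525/598 nm). Compounds sat 15 min at room temperature with 20 nM WRN beforehand.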
# GALK inh confirm: galactokinase (human) inhibition, confirmation; hit rate 70% among 150; Potency, µM (doses to about 115 µM), actives largely listed as inhibitors; purified GALK, Kinase-Glo ATP depletion luminescence; shares compounds with Pol eta inh-1; AID 2015
# Redox cycling: redox cycling activity in phenol red-HRP assay; Phenol red-HRP H2O2 redox cycling, absorbance 600 nm; Potency, µM (doses to about 115 µM), most hits filed as inhibitors; hit rate 40% among 150; AID 2035; shares compounds with Pol eta inh-1
# HEK293 viability: reduces HEK-293 cell viability in GALK counter-screen | Potency, µM (highest dose often 46.1 µM), usual class: inhibitors | HEK-293 viability, ATP luminescence (CellTiter-Glo), 24/48 h | shares compounds with Pol eta inh-1 | hit rate 10% among 170 | AID 2547
# Pol kappa inh-2: confirmation of human DNA polymerase kappa inhibitors | shares compounds with Pol eta inh-1 | purified Pol-kappa, fluorescent strand-displacement substrate | Potency, µM, usual class: inhibitors | hit rate 76% among 920 | AID 720501
# Pol eta inh-2: confirmation of human DNA polymerase eta inhibitors; hit rate 64% among 2,600; shares compounds with Pol eta inh-1; Pol eta primer extension, TAMRA/BHQ fluorescence, 10 min; Potency, µM, hits mostly inhibitors; AID 720502
# A number is an active result; – = inactive; ? = inconclusive; · = no result given; [ ] = remark or other dose. In the library only some 2.4% were active in any assay of this set; here they are far more common. The call rests on the fitted dose curve; in most records, active means well fitted curve in the direction sought with a large enough effect; inconclusive means small, poorly fitted or top-dose-only effect, or another doubt; inactive means no such curve, though single readings can be large; an effect the other way counts as inactive or inconclusive.
SMILES,Pol kappa inh-1,Pol iota inh,Pol beta inh,Pol eta inh-1,FEN1 inhibitor,WRN helicase inh,Pol eta inh-2,others
CN(C(=O)CSc1nnc(-c2ccncc2)n1-c1ccccc1)C1CCS(=O)(=O)C1 (centres undefined),–,–,–,–,–,–,·,
Cc1cc(Cl)ccc1OCC(=O)Nc1nc(-c2cccs2)cs1,–,?,–,–,–,–,·,
Cc1nc(Nc2nc3ccccc3o2)nc2c1CCCC2,·,·,·,·,·,·,·,HEK293 viability=–
Cc1cc(C)nc(SCC(=O)NNS(=O)(=O)c2ccc(C#N)cc2)n1,?,18µM,·,13µM,–,?,76,Pol kappa inh-2=?
O=C(O)c1ccc(N[C@@H]2OC[C@@H](O)[C@@H](O)[C@@H]2O)cc1,–[19.4 µM],·,·,·,·,·,·,
COc1ccc(CN(Cc2ccccc2)C(=O)c2ccno2)cc1COc1ccc(NC(C)=O)cc1,79.4µM,39.8µM,·,·,–,·,?,
COc1cccc(CNCCO)c1OCc1ccc(Cl)cc1,–,–,–,–,–,–,·,
CC(=O)C1=C(C)OC2(O)c3ccccc3C(=O)C12O (centres undefined),–,1µM,–,79.4µM,–,–,?,
NC(=O)c1ccc(-n2c(CCC(=O)O)ccc2-c2cccs2)cc1,–,–,–,–,–,–,·,
Cc1cccc(OCC(=O)N/N=C/C=C/c2ccco2)c1,?,?,35µM,?,–,–,?,
COc1ccc(NC(=O)CN2C(=O)NC3(CCCC3)C2=O)cc1OC,–,?,–,–,–,–[11.6 µM],?,
COc1cccc(Cn2c(=O)c(C)nc3cnc(N4CCNCC4)nc32)c1,–,·,·,·,·,·,·,
CC1(C)CC(CC(=O)O)(c2ccc(F)cc2)CCO1 (centres undefined),–,–,–,–,–,–,·,
N#Cc1c(SCC(=O)Nc2nc3ccccc3s2)sc2c(O)cc(=O)[nH]c12,12.6µM,6.31µM,·,4.47µM,17.8µM,39.8µM,30.1,Pol kappa inh-2=18.9
Cc1nnc(NC(=O)c2cc(-c3ccncc3)nc3c(C)cccc23)s1,–,79.4µM,–,44.7µM,–,–,67.5,
CCOC(=O)C1=C(C)OC2(O)c3ccccc3C(=O)C12O (centres undefined),–,1.58µM,–,39.8µM,–,–,·,GALK inh confirm=26.6µM;Redox cycling=18.8µM;HEK293 viability=–
CC1=NN(c2ccccc2)C(=O)/C1=C/c1c(O)n(-c2ccc(F)c(Cl)c2)[nH]c1=O,?,–,?,28.2µM,?,?,·,GALK inh confirm=29.8µM;Redox cycling=–;HEK293 viability=–
CC1CCN(S(=O)(=O)c2ccc3c(c2)C(Cl)(Cl)C(=O)N3)CC1,·,·,·,31.6µM,·,–[11.6 µM],?,
Cc1ccccc1NC(=O)CSc1[nH]c(=O)cc(C)c1C#N,?,?,–,20µM,?,–,?,
O=C(CSc1nc2ccccc2c(=O)n1-c1ccccc1)NC(=O)CN1CCCC1=O,?,?,12.6µM,44.7µM,–,–[11.6 µM],?,
O=C(O)CCCCCn1c(SCC(=O)c2ccc(O)c(O)c2)nc2ccsc2c1=O,?,?,40µM,2.8µM,–,?,17,Pol kappa inh-2=7.5
CSc1ccc(CSCC(=O)N2CCN(S(=O)(=O)c3ccc(C)cc3C)CC2)cc1,–,–,·,–,–,–,·,
COc1cc(C2CC(=O)Oc3c2c(=O)n(C)c2ccccc32)ccc1O (centres undefined),?,?,?,35µM,?,–[11.6 µM],?,Pol kappa inh-2=47
Cc1cc(C=O)c(C)n1-c1sc2c(c1C(=O)O)CCCC2,–,–,–,?,–,–,·,
CCc1ccccc1NC(=O)c1oc(=O)c2ccccc2c1-c1ccccc1,–,–,–,–,–,·,·,
SMILES,Pol kappa inh-1,Pol iota inh,Pol beta inh,Pol eta inh-1,FEN1 inhibitor,WRN helicase inh,Pol eta inh-2,others
CCOc1ccc(OCCOC(=O)C2CCN(S(=O)(=O)c3ccc(C)c(C)c3)CC2)cc1,–,–,·,–,–,–,·,
N#Cc1ccc(S(=O)(=O)N2CCCCC2c2cc(C(=O)NCc3ccccc3)no2)cc1 (centres undefined),·,·,·,·,·,–,·,
Cc1ccc(NC(=O)CN(C)C(=O)Cc2ccc(Cl)c(Cl)c2)cc1,–,–,–,–,–,–,·,
CCCCn1c(SCC(=O)NC(=O)Cc2ccccc2)nc2ccccc2c1=O,–,–,·,–,–,–,·,
COc1ccc(C2=Nn3c(nnc3-c3ccccc3OC)SC2)cc1OC1CCOC1 (centres undefined),44.7µM,–,·,–,–,·,·,Pol kappa inh-2=4.23
O=C(O)c1ccc(Cl)c(S(=O)(=O)N2CCCCCC2)c1,–,–,–,–,–,–,·,
COc1cc(NS(=O)(=O)c2ccc(Nc3nc(-c4ccccn4)cs3)cc2)nc(OC)n1,–,–,–,–,–,?,·,
Cc1ccc2c(CC(=O)OCC(=O)N(CC(C)C)c3c(N)n(Cc4ccccc4)c(=O)[nH]c3=O)coc2c1,?,25µM,·,20µM,–,–,38,
O=C(CCc1ccc(S(=O)(=O)N2CCOCC2)cc1)Nc1nccs1,–,–,–,–,–,–,·,
Cc1ccc(S(=O)(=O)/N=C2/NC(=O)/C(=C/c3ccc(Br)o3)S2)cc1,?,?,?,22.4µM,–,?,?,
O=C1N=C(N2C=CC(=C3C=CNC=C3)C=C2)/C(=C/N=NC(=O)c2ccccc2O)S1,?,31.6µM,14.1µM,17.8µM,?,–,75.7,
O=C1c2ccccc2C(=O)N1CCCC[C@]12Cc3ccccc3C(O1)c1c(c3ccccc3oc1=O)O2,·,·,–[22.9 µM],·,·,·,·,
CCOc1ccc(C(=O)Nc2cc(NC(=O)c3ccc(OCC)c(Cl)c3)cc(C(=O)O)c2)cc1Cl,–,?,18µM,32µM,?,–[11.6 µM],·,Pol kappa inh-2=21
COc1ccc(N(C)S(=O)(=O)c2cccc(C(=O)Nc3nc(C)cs3)c2)cc1,–,–,·,?,?,–,·,
COc1ccc(OCC(=O)N/N=C/c2cccn2-c2cccc(C(=O)O)c2)cc1,79.4µM,10µM,·,5.01µM,–,?,30.1,Pol kappa inh-2=21.2
CC1(C)CC(=O)C2=C(C1)NC(Nc1nc3ccccc3o1)=NC21CCCCC1,–,–,–,–,–,–,·,HEK293 viability=–
COc1cc(C(=O)NCCSc2ccc(F)cc2)cc(OC)c1OC,–,–,–,–,–,–,·,
COc1cc(/C=C2/C(=N)N3N=C(C(C)C)SC3=NC2=O)ccc1OS(=O)(=O)c1ccccc1,–,?,–,?,–,–,·,
